SNCA viab count = cell viability loss counter-screen; HEK-293-SNCA-luc viability, GF-AFC fluorescence, 24 h; Potency, µM (titrated, usually from 57.1 µM), inactives show top-dose activity change, negative = cytotoxicity, hits mostly cytotoxic; actives 0.12% (n = 150,000); AID 1671193;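 further: 0% = DMSO-treated cells and -100% = medium-only wells without cells; nearly all actives have a fitted effect of over 30% in size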
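HEK-293-SNCA-luc cells (1500/well) plated 24 h, then exposed 24 h to a dilution series; GF-AFC added 30 min at 37C, fluorescence 405/540 nm; normalised to medium-only and DMSO wells, Hill fit.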
NPR1 antag = human Npr1 receptor antagonism; P16066; HEK293 hNpr1 GloSensor cGMP, ANP-stimulated luminescence; Potency, µM (series often up to 46.3 µM), without a hit: at the highest dose activity change, negative = inhibition, hits mostly inhibitors; actives 1.6% (n = 76,000); AID 1347048; calls by dose curve; further: nearly all actives have a fitted effect of over 60% in size
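Compound pre-incubated 30 min at room temperature on GloSensor-loaded HEK293 cells stably carrying hNpr1 and the pGS-40F cGMP biosensor. Stimulation uses hNppA at 0.1 nM final; luminescence is taken at baseline and 20 min post-agonist.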
FLuc inh = blocks purified firefly luciferase enzyme activity | purified P. pyralis luciferase, luminescence, biochemical | Potency, µM (titrated, usually from 115 µM), most hits filed as inhibitors | actives 2.5% (n = 76,000) | AID 1347043; further: nearly all actives have a fitted effect of over 65% in size
Target sequence (P08659 whole entry, looked up): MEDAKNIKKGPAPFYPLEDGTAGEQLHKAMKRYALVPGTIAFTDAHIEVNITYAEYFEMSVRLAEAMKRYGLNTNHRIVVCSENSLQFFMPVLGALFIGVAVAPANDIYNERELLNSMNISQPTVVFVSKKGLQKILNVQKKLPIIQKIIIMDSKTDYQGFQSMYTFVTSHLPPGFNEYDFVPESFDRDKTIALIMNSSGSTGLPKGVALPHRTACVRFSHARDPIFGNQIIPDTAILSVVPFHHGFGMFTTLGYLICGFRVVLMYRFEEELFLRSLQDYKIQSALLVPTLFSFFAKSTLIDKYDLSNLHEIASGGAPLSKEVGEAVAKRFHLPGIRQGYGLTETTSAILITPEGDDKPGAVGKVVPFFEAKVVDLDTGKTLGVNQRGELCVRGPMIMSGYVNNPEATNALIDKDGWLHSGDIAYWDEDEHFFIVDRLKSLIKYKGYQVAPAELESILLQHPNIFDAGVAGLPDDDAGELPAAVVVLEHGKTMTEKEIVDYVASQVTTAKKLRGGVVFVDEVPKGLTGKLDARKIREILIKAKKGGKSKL
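Luminescence read by CCD imager after adding enzyme (10nM final) to wells holding compound, titrated in qHTS. Substrates 10uM each D-luciferin and ATP; buffer 50mM Tris acetate pH 7.5, 10mM Mg acetate, Tween-20, BSA.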
NIH3T3 tox = kills NIH 3T3 cells; NIH 3T3 viability, CellTiter-Glo ATP luminescence, 48-72 h; Potency, µM (titrated, usually from 96.7 µM), without a hit: top-dose activity change, negative = cytotoxicity, usual class: inhibitors; actives 4.3% (n = 94,000); further: nearly all actives have a fitted effect of over 55% in size
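Cells were seeded at 400 per well, treated with pin-transferred compound, and kept 48 or 72 hr at 37 °C before CellTiter-Glo addition and luminescence imaging of cellular ATP.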
SNCA expr inhib = reduces expression of the alpha-synuclein gene; Potency, µM (doses to about 57.2 µM), for the others: top-dose activity change, negative = inhibition, actives largely listed as inhibitors; actives 0.17% (n = 140,000); HEK-293 SNCA-luciferase knock-in, luminescence, 24 h;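 further: plate controls were DMSO cells for no effect and cell-free wells for full effect; nearly all actives have a fitted effect of over 45% in size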
HEK293 tox = kills HEK 293 cells | HEK 293 viability, ATP luminescence (CellTiter-Glo), 48-72 h | Potency, µM (doses to about 115 µM), inactives show at the highest dose activity change, negative = cytotoxicity, actives largely listed as inhibitors | actives 6.6% (n = 94,000); further: nearly all actives have a fitted effect of over 60% in size
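CellTiter-Glo luminescence (cellular ATP) was read after 48 or 72 hr of compound exposure at 37 degree Celsius. Cells were HEK 293 plated at 250 cells/well.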
Numbers without * were called inactive; i = inactive; ? = inconclusive; . = not tested or not shown; [ ] = remark or other dose. In the library only some 7.4% were active in any assay of this set; here they are far more common. Unless noted, the call rests on the fitted dose curve; in most records, active means well fitted curve in the direction sought with a large enough effect; inconclusive means small, poorly fitted or top-dose-only effect, or another doubt; inactive means no such curve, though single readings can be large; an effect the other way counts as inactive or inconclusive. Unless noted, on the % scale 0 is the no-effect control and ±100 the full control effect; potency means the concentration at half of the fitted maximal effect.

SMILES	SNCA viab count	NPR1 antag	FLuc inh	NIH3T3 tox	SNCA expr inhib	HEK293 tox
Cc1cc(N2CCCCC2)nc2ccc(NC(=O)c3cccc(F)c3)cc12	?	.	.	.	65%	.
COc1ccccc1Nc1ccnc(N2CCN(C(=O)c3ccccc3Cl)CC2)n1	?	.	.	40µM*	?	?
COC(=O)N[C@@H]1C[C@H]2C[C@@H](C(C)C)OC[C@@]2(c2ccccc2)C1	.	.	.	-28%	.	?
C/C=C(/COC(=O)/C(C)=C/C)C(=O)OC(CC)c1ccc(OC)c(OC)c1 (stereo unspecified)	-9%	.	.	.	.	.
COc1cccc(N2C(=O)NC(=NC3CCCCC3)C23CCCN(Cc2ccc(N(C)C)cc2)C3)c1 (stereo unspecified)	?	.	.	28µM*	?	32µM*
COc1cccc(N2C(=O)NC(=NC3CCCC3)C23CCN(CC2CCCCC2)C3)c1 (stereo unspecified)	?	.	.	32µM*	?	?
COc1ccc(CN2CCC3(Cc4ccccc4NC3=O)C2)cc1 (stereo unspecified)	0%[87.6 µM]	-27%[70.6 µM]	i	?	9%[87.6 µM]	?
COc1cccc(Nc2ncc3c(n2)C(C)(C(=O)NCC2CC2)CC3)c1 (stereo unspecified)	?	-24%[70.6 µM]	i	?	-22%[87.6 µM]	50µM*
COc1ccc(-c2cccc(C(=O)N3CCC(NC(C)=O)CC3)c2)nn1	.	.	.	-5%	.	0%
Cc1ccc(-c2ccccc2CN2CCN(C(=O)c3ccccc3Cl)CC2)cc1Cl	-3%[12.5 µM]	.	.	40µM*	3%	40µM*
CN(Cc1cccnc1)C1CN(C(=O)c2cccn2C)C1	-15%	.	.	-1%	29%	i
O=C(c1ccsc1)N1CCC(N2CC(OCC3CC3)C23CCOCC3)CC1 (stereo unspecified)	15%	.	.	-23%	30%	-24%
Cc1cccc(-c2noc([C@@H]3C[C@@H](O)CN3Cc3ccccn3)n2)c1	-5%[87.6 µM]	-25%[70.6 µM]	50µM*	-27%[138 µM]	173%[87.6 µM]	?
CCc1cccc(NC(=O)C2CCN(C(=O)c3nnn4c3COC(c3ccc(OC)cc3)C4)CC2)c1 (stereo unspecified)	-1%	-2%	i	?	-25%	18µM*
O=C(NCC(F)F)C1CCCN(c2nccc(Nc3ccccc3F)n2)C1 (stereo unspecified)	-2%[12.5 µM]	.	.	?	-28%	?
CCOc1ccc(NC(=O)c2cc3n(n2)CC(c2ccc4c(c2)OCO4)OC3)cc1 (stereo unspecified)	?	16µM*	?	?	?	22µM*
CCCCN(C)C(=O)CCC1CCN(c2cc(NC3CC3)ncn2)CC1	-20%	18µM*	i	?	?	32µM*
O=C(NCCN[S+](=O)([O-])c1cccc(C(F)(F)F)c1)c1ccc(-c2cccc(C(F)(F)F)c2)cc1	.	.	.	28µM*	.	40µM*
c1ccc(-c2ccc3ncc(Nc4ccccn4)n3n2)cc1	-12%[87.6 µM]	-23%[70.6 µM]	i	?	48%[87.6 µM]	?
Cn1cccc1C(=O)N1CCC(n2cc(-c3nc(-c4ccccc4)no3)nn2)C1 (stereo unspecified)	-25%	18µM*	?	?	61%	45µM*
CCc1[nH]c2ccc(CNC(=O)Cc3cnc4c(C)cccn34)cc2c1C	?	7.1µM*	?	?	-16%	?
CCc1nc2c(c(-c3ccc(O)cc3)n1)CCN(Cc1ccccc1C(F)(F)F)CC2	-9%	-2%	i	40µM*	-22%	?
O=C(NC1CCN(c2nccc(Nc3ccccc3Cl)n2)CC1)c1ccccc1Cl	-20%	.	.	?	-13%	40µM*
COc1ccccc1-c1cccc(CN2CCCC(C(=O)Nc3ccccc3F)C2)c1 (stereo unspecified)	5%	.	.	?	-4%	?
O=C(C1CC=CC1)N1CCC[C@H](n2c(=O)n(Cc3cccc(F)c3)c3cccnc32)C1	-10%	.	.	?	-25%	?
SMILES	SNCA viab count	NPR1 antag	FLuc inh	NIH3T3 tox	SNCA expr inhib	HEK293 tox
Cc1oc(-c2ccccc2Cl)nc1CS(=O)CC(=O)N1CCN(c2cccc(C(F)(F)F)c2)CC1 (stereo unspecified)	?	.	.	.	13µM*	.
CCOC(=O)N1[C@@H](c2ccccc2)[C@@H](C(=O)O)C[C@]12CCCCN(CCOC)C2=O	.	.	.	?	.	-10%
NCc1ccc(-c2ccc(OC(F)(F)F)cc2)cc1	-16%	.	.	25µM*	27%	25µM*
CCOC(=O)CNC(=O)c1cc(-c2ccc(Cl)cc2)cn1C	12%	-16%	i	-27%	-28%	-16%
COc1ccc(-c2ccc3ncc(Nc4ccc(C(N)=O)cc4)n3n2)cc1OC	-16%[87.6 µM]	2%[70.6 µM]	i	18µM*	7%[87.6 µM]	?
CCc1nc2c(c(-c3ccc(Cl)cc3)n1)CN([S+](=O)([O-])c1ccc(C)cc1)CC2	-6%	3%	i	3%	-6%	i
Cc1nn2c(c1-c1ccccc1N1CCCC1)N(C(=O)COc1ccccc1)CCC2	?	-14%[70.6 µM]	i	?	?	71µM*
CCCN1CCCC2(Cc3ccccc3CN(C(=O)Cc3ccccc3)C2)C1 (stereo unspecified)	-14%	.	.	?	21%	?
COc1ccccc1-c1ccc(CN2CCCCC2C(=O)NCc2cccc(C(F)(F)F)c2)cc1 (stereo unspecified)	.	.	.	?	.	28µM*
CNC(=O)[C@H]1C[C@]2(CCCCN(CCO)C2=O)N(C(=O)Cc2cccs2)[C@H]1c1ccco1	.	.	.	?	.	35µM*
Cc1ccc(C(=O)N2CCN(C(=O)c3nc4cccnc4n(C4CC4)c3=O)CC2)cc1	-1%	.	.	-7%	-1%	4%
Cc1ccc(Nc2ccnc(N3CCC(C(=O)NC4CCCC4)CC3)n2)cc1	0%[12.5 µM]	.	.	35µM*	-2%	45µM*
COc1ccccc1Nc1ccnc(N2CCN(C(=O)Nc3ccccc3)CC2)n1	-5%	.	.	?	-11%	?
Cc1ccc(-c2nc(C(=O)N3CCN(c4ccccc4F)CC3)no2)cc1	8%	2%	?	?	2%	?
O=C1COCCN1c1cc(-c2cnc3[nH]ccc3c2)cn2cncc12	2%[87.6 µM]	2%[70.6 µM]	i	-22%[138 µM]	4%[87.6 µM]	?

Source: PubChem (National Center for Advancing Translational Sciences (NCATS))
